LGR2 inh: inhibitors of bursicon-induced LGR2 CRE-luciferase signal, primary screen, cell-based, HEK293, CRE-luciferase reporter, bursicon stimulation; Drosophila bursicon receptor LGR2 (rickets); bursicon-stimulated, 4 h; inhibition, % at 9.99 µM; 0.35% of 380,000 active;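 active = drop in luminescence signal, shown as inhibition above about 50% in the replicate tests, limit read from the data, passing the limit was not always enough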;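 note: agonist challenge used bursicon conditioned medium at about half maximal strength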
PAX8 reporter: inhibitors of PAX8-driven TPO luciferase reporter, primary screen, RMG-I cells, single concentration; SteadyGlo, 24 h; inhibition, % at 12.6 µM; 1.2% of 360,000 active;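 active = mean replicate inhibition at least 60% with every replicate also reaching 60%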;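 note: luciferase light reporting Pax8 driven TPO promoter activity; plate controls were median of neutral control wells for no effect and mitoxantrone controls for full effect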
TROY NFkB inh: inhibitors of TROY-driven NF-kB signaling, primary screen, Q293 LMP1-TROYcd cells, NF-kB luciferase, uHTS; AID 1347056, 2019; inhibition, % at 10 µM; 0.98% of 360,000 active; Q293 LMP1-TROYcd NF-kB luciferase reporter, 4 h;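 active = compounds whose plate-normalised and pattern-corrected inhibition of the luciferase reporter signal at the single screening dose is 50% or more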
EWS-Fli block: EWS/Fli-driven NR0B1 reporter inhibitors, primary screen, A673 cells, NR0B1 luciferase, luminescence, MLPCN library; viability-normalised; inhibition, % at 12.6 µM; 0.67% of 350,000 active; AID 651661, 2012;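 active = mean inhibition of at least 50% after viability correction, with every replicate also passing that limit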;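 note: firefly luciferase signal divided by Alamar Blue viability fluorescence both relative to DMSO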
LMP1 NFkB inh: EBV LMP1-driven NF-kappaB luciferase reporter inhibitors, primary screen, cell-based, luminescence, single point; LMP1-induced NF-kappaB luciferase reporter cells; AID 504558, 2011; 0.69% of 350,000 active; inhibition, % at 12.5 µM; in the data active = inhibition above about 41%;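 note: 0% = neutral control wells and 100% = reference inhibitor control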
TWEAK Fn14 block: inhibitors of TWEAK-Fn14 signaling, primary screen, luciferase reporter cells, uHTS; TWEAK-stimulated Fn14 reporter cells, luciferase luminescence, 8 h; inhibition, % at 10 µM; 2% of 360,000 active; in the data active = inhibition above about 50%
* = called active by the depositor; ? = inconclusive; . = no result given; ! = not active in a repeat. Shown are actives, neighbours in structure and some others; about 3.2% of the full set was active somewhere.

SMILES | LGR2 inh | PAX8 reporter | TROY NFkB inh | EWS-Fli block | LMP1 NFkB inh | TWEAK Fn14 block
Cc1ccc2nc3sc(C(=O)Nc4c(C)[nH]c(=O)[nH]c4=O)c(N)c3cc2c1 | -7.0 | . | 8.0 | . | -1.3 | 53.4*
CC(C)(C)c1ccc(-c2cc(-c3ccccc3O)[nH]n2)cc1 | 13.5 | -76.9 | 83.3* | 22.2 | -51.8 | 85.1*
C[C@@H]1CCCCO[C@H](CN(C)Cc2ccc(C(F)(F)F)cc2)[C@@H](C)CN([C@H](C)CO)C(=O)c2cc(NS(=O)(=O)c3ccc(F)cc3)ccc2O1 | 1.5 | -3.0 | . | -9.5 | . | .
Cc1ccc(NC(=O)CSc2ncnc3ccccc23)cc1S(=O)(=O)N1CCCCCC1 | 41.8 | 25.5 | 53.5* | 1.3 | 21.2 | 86.5*
N#Cc1c2ccc(OCC(=O)NCc3ccco3)cc2n2ccccc12 | -10.4 | -8.7 | 7.5 | -5.0 | 1.5 | 12.2
COCC(=O)N1C[C@@H]2[C@H](c3ccccc31)[C@H](CO)N2Cc1ccccc1F | 1.3 | 3.5 | . | 4.6 | . | .
CCCC(CCC)C(=O)O | 14.3 | 7.6 | -12.2 | -7.9 | 58.0*! | -2.1
CCCCn1nnc(NC(=O)Cc2ccc(Cl)cc2)n1 | . | . | . | . | -1.6 | 74.1*
C[C@@H]1CN([C@H](C)CO)C(=O)c2cc(NC(=O)Nc3ccc(F)cc3)ccc2O[C@@H](C)CCCCO[C@@H]1CN(C)Cc1ccc(Cl)c(Cl)c1 | 9.7 | 85.2* | . | -0.3 | . | .
C[C@@H]1CN([C@H](C)CO)C(=O)c2cccc(NS(=O)(=O)c3ccc(F)cc3)c2O[C@@H]1CN(C)Cc1ccc2c(c1)OCO2 | 3.5 | -0.6 | . | -10.8 | . | .
C[C@@H]1CN([C@@H](C)CO)C(=O)c2cccc(NC(=O)c3ccc(-c4nccs4)cc3)c2O[C@H]1CN(C)C(=O)Nc1ccc(C(F)(F)F)cc1 | -10.9 | . | . | 2.9 | . | .
O=C(NCCCc1ccccc1)c1cccc(NC(=O)C2CCCCC2)c1 | 1.0 | 0.1 | 0.6 | -7.5 | -3.4 | 54.1*
Cc1ccc(S(=O)(=O)N[C@@H]2C=C[C@@H](CC(=O)NCc3ccc(Cl)c(Cl)c3)O[C@H]2CO)cc1 | -8.7 | 23.2 | . | 0.7 | . | .
COc1ccc(CC(=O)Nc2cccc(S(=O)(=O)N3CCCCCC3)c2)cc1OC | 7.5 | 19.7 | 35.4 | . | 20.3 | 53.2*
O=C1[C@@H](Oc2ccccc2)[C@@H](c2ccccc2)N1c1ccccc1 | -11.0 | -1.3 | -0.8 | 5.5 | 0.8 | 0.5
CC(=O)c1c(C(C)=O)c(C)n(NC(=O)c2ccncc2)c1C | . | . | . | . | -6.3 | 52.5*
COc1cc(C2c3cc4c(cc3CC3COC(=O)N32)OCO4)cc(OC)c1OC (stereo not drawn) | -18.6 | 72.3* | 20.6 | ? | -2.8 | -5.0
CC(=O)c1c(C)[nH]c(C(=O)Nc2cc(C)cc(C)c2)c1C | . | . | -3.0 | . | 1.9 | -0.6
C[C@@H]1CN([C@@H](C)CO)C(=O)Cc2cc(NC(=O)Nc3ccc(C(F)(F)F)cc3)ccc2O[C@H]1CN(C)C(=O)Nc1ccccc1 | -7.3 | 5.1 | . | -4.5 | . | .
COc1ccccc1N1CCN(Cc2cc(Br)c(O)c3ncccc23)CC1 | 32.8 | 100.0* | 28.7 | 30.8 | 17.4 | -42.6
COc1cccc2c1C(=O)c1c(O)c3c(c(O)c1C2=O)C[C@@](O)(C(C)=O)C[C@@H]3O[C@H]1C[C@H](N)[C@H](O)[C@H](C)O1 | 99.7* | 114.1* | 69.4* | 70.1* | 90.9* | 95.7*
CCOC(=O)c1ccc2nc(NC(=O)c3ccco3)sc2c1 | . | -75.2 | 8.9 | . | 5.3 | 45.9
CC(C)OCCCNC(=O)c1c(N)n(/N=C/c2ccccn2)c2nc3ccccc3nc12 | . | . | -15.5 | . | 24.3 | 34.6
CCOc1ccc2nc(NC(=O)COC)sc2c1 | . | -109.4 | -25.9 | . | 0.8 | 30.4
COc1ccccc1NC(=O)Nc1ccccc1N1CCOCC1 | 2.1 | -12.2 | 12.3 | -18.9 | -12.5 | 61.1*
SMILES | LGR2 inh | PAX8 reporter | TROY NFkB inh | EWS-Fli block | LMP1 NFkB inh | TWEAK Fn14 block
CCOC(=O)N1CCC2(CC1)CC(=O)c1cc(O)ccc1O2 | . | . | -7.3 | . | 5.4 | 63.5*
O=C(C[C@H]1CC[C@H](NC(=O)c2ccccn2)[C@@H](CO)O1)NCc1cc(F)cc(F)c1 | -1.5 | -1.1 | . | 5.7 | . | .
COC(=O)c1ccsc1NC(=O)CCS(=O)(=O)c1ccc(Cl)cc1 | 5.2 | 82.9* | 30.2 | -9.8 | 2.3 | 5.0
Cc1ccc(S(=O)(=O)Nc2ccc3c(c2)C(=O)N([C@H](C)CO)C[C@H](C)[C@@H](CN(C)Cc2ccc(Cl)c(Cl)c2)OCCCC[C@H](C)O3)cc1 | 6.9 | 66.2* | . | -2.1 | . | .
COc1ccc(CN(C)C[C@@H]2Oc3c(NS(=O)(=O)c4ccccc4)cccc3C(=O)N([C@@H](C)CO)C[C@@H]2C)cc1 | 10.2 | . | . | -0.8 | . | .
COc1ccc(/C=C2\CCC(C3CCCC3)C2=O)cc1 (stereo not drawn) | -54.4 | -86.5 | 26.8 | -6.7 | -31.9 | 49.4
COc1ccc(NS(=O)(=O)c2cccc(NC(=O)c3ccc(S(=O)(=O)N4CCCCCC4)cc3)c2)cc1 | . | . | 44.5 | . | -13.6 | 70.2*
C[C@H](CO)N1C[C@H](C)[C@H](CN(C)S(=O)(=O)c2ccc(Cl)cc2)Oc2ccc(NC(=O)Nc3ccc4c(c3)OCO4)cc2CC1=O | 12.8 | . | . | 61.0* | . | .
CCC(O)(CCN1CCCCC1)c1ccccc1 (stereo not drawn) | . | . | . | . | -1.4 | 7.6
Cn1nnnc1Sc1ncnc2scc(-c3ccc([N+](=O)[O-])cc3)c12 | 91.0* | 108.1* | 54.1* | 18.5 | 74.0* | 92.5*
Cc1ccc(NC(=O)/C(C#N)=C/c2cc(C)n(-c3ccc(N4CCOCC4)c([N+](=O)[O-])c3)c2C)c(C)c1 | 6.0 | . | 12.6 | . | 26.9 | 53.6*
CNC(=O)NC(=O)COC(=O)CCCSc1nc2ccccc2s1 | . | -5.1 | 40.1 | 0.9 | 8.6 | 59.1*
c1c2c(cc3sc(N4CCOCC4)nc13)OCO2 | . | . | -47.6 | . | -0.8 | 40.7
O=C1c2c(O)ccc(O)c2C(=O)c2c(NCCNCCO)ccc(NCCNCCO)c21 | 101.7* | 105.9*! | 78.1*! | 40.4 | 66.7* | 93.4*!
O=C(NC1CC1)c1sc2ccccc2c1Cl | -14.4 | -120.6 | -39.9 | -60.3 | -4.0 | -5.6
CCn1ncc(/C=C2/SC(=S)NC2=O)c1C | -0.9 | -13.3 | -35.7 | . | 2.3 | -17.8
O=S(=O)(c1cccc(NC(=S)N2CCN(c3cccc(Cl)c3)CC2)c1)C(F)F | 14.4 | 17.7 | 25.6 | 4.6 | 15.1 | 83.0*
